# Screening results (PubChem)
# FMDV inh: antivirals against foot and mouth disease virus; FMDV antiviral cell-based qHTS; Potency, µM (titrated, usually from 57.9 µM), without a hit: at the highest dose activity change, negative = inhibition, most hits filed as inhibitors; 1.2% of 410,000 active; calls by dose curve; tested in HEK293T cells; note: read-out not given here; potency is the fitted concentration of half-maximal effect; nearly all actives have a fitted effect of over 45% in size
# HCV inhibitor: inhibitors of hepatitis C virus infection. Potency, µM (highest dose often 41.8 µM), for inactives: top-dose activity change, negative = inhibition, actives largely listed as inhibitors. 3.4% of 340,000 active. Huh7.5.1 HCVcc-Cre infection, luciferase reporter, 44 h; active = well fitted inhibition curve with a large enough effect; inconclusive = small, poorly fitted or top-dose-only effect, or another doubt; inactive = no such curve, though single readings can be large or run the other way; note: potency is the fitted concentration of half-maximal effect
#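 HCVcc-Cre virus at an moi near 0.5 was added right after compound to cells cultured 4 h from seeding (1,000 cells/well). Luciferase activity was determined 44 h later, 15 min after substrate addition at RT.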
# HCMV inh: blocks human cytomegalovirus replication; activity change, negative = inhibition, % at 57.5 µM; HFF cells, HCMV-luciferase reporter, 72 h; active compounds read low; 4.5% of 410,000 active; in the data active = activity change below about -60%; inconclusive = no clear call, values can overlap the other calls; inactive = above about -39%
#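 HFF cells seeded 16 h at 37C, treated with compounds, infected with luciferase-reporter HCMV at MOI 1 PFU/cell; luciferase read at 72 h post infection, normalized to buffer-only and Salinomycin controls.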
# Lassa entry inh: blocks Lassa virus binding to or entry into cells; Potency, µM (top dose mostly 37.9 µM), inactives show at the top dose activity change, negative = inhibition, hits mostly inhibitors; AID 540256; 1.2% of 300,000 active; Lassa virus pseudotype entry inhibition, cell reporter; calls by dose curve; tested in HEK293 cells; note: potency is the fitted concentration of half-maximal effect; nearly all actives have a fitted effect of over 50% in size
# Marburg entry inh: blocks Marburg virus binding to or entry into cells; AID 540276; Potency, µM (top dose mostly 37.8 µM), for inactives: at the top dose activity change, negative = inhibition, most hits filed as inhibitors; Marburg virus pseudotyped entry inhibition, cell reporter; 1.8% of 300,000 active; calls by dose curve; tested in HEK293 cells; note: potency is the fitted concentration of half-maximal effect
# * = called active by the depositor; ? = inconclusive; / = not tested or not shown; [ ] = dose if it differs, or a comment. Rows were chosen to be rich in hits. Some 7.9% of all compounds tested hit in one or more screens of this group. % is set by controls: 0 for no effect and ±100 for the full control effect.
SMILES,FMDV inh,HCV inhibitor,HCMV inh,Lassa entry inh,Marburg entry inh
COc1cc(=O)n2c(c1C(=O)N(C)Cc1ccsc1)CCN(Cc1c(C)nc3sccn13)CC2,-9%,/,/,/,/
CCCCn1c(O)c(C(CC)=NC(C)c2ccccc2)c(=O)[nH]c1=O (stereo not given),-27%,?,10,?,?
CC(=O)c1c(C)[nH]c(C(=O)Nc2ccc(Cl)c(S(=O)(=O)N(C)C)c2)c1C,33%,?,101,/,/
Cn1c(CCN2CCCCC2)nc2cc(NC(=O)COc3ccc([N+](=O)[O-])cc3)ccc21,24%,-30%,-75*,/,/
CC(C)c1ccc(NC(=O)[C@H](NC(=O)[C@@H]2Cc3ccccc3CN2)c2ccccc2)cc1,-8%,-6%,/,0%[46.1 µM],4µM*
Cc1ccc2nc(/C(C#N)=C/c3ccc(-c4cccc([N+](=O)[O-])c4)o3)[nH]c2c1,3%,-27%,-62*,2%,5%
Cc1cccc(N2C(=O)NC(=O)/C(=C\c3cnc(-c4ccccc4)nc3)C2=O)c1,-12%,11µM*,-10,18%,?
CO[C@H]1[C@H](NC(=O)c2ccsc2)c2ccccc2C12CCN(Cc1cccc3ncccc13)CC2,-17%,/,/,/,/
COc1ccc(OC)c(CCNC(=O)C2CCN(c3ncnc4c3nc3n4CCCCC3)CC2)c1,10%,-13%,13,16%[46.1 µM],3%[46.1 µM]
CC(=C/c1ccccc1)/C=N/NC(=O)c1ccccn1,?,1%,7,?,?
COCCNc1nc(NC(C)C)nc2ccsc12,-22%,/,1,/,/
CCc1cccc(NC(=O)c2ccc3c(=O)n4c(nc3c2)CCCCC4)c1,-29%,13µM*,-17,/,/
COc1ccc(/C=C/C(=O)c2ccccc2)c(OC)c1,11%,-17%,-11,?,?
Cc1ccc(NC(=O)C2CCN(S(=O)(=O)c3c(C)noc3/C=C/c3ccco3)CC2)cc1C,?,/,?,0%[46.1 µM],7%[46.1 µM]
CCOC(=O)N1CCC(NC(=S)Nc2ccc3nc(N4CCN(C)CC4)cc(C)c3c2)CC1,9%,10µM*,-31,22%,?
COC(=O)c1cc2oc(C)cc2n1Cc1ccc(C)cc1,9%,/,-5,-24%[46.1 µM],/
CC(=O)Nc1cc(-c2ccc(N3CCN(C)CC3)cc2)cn2c(-c3ccccc3)cnc12,-8%,/,-60*,/,/
Oc1cc(-c2ccncc2)cc2cccnc12,-5%,/,-97*,/,/
CC(C)=CCC[C@](C)(O[C@@H]1O[C@H](CO[C@@H]2OC[C@H](O[C@@H]3OC[C@@H](O)[C@H](O)[C@H]3O)[C@H](O)[C@H]2O)[C@@H](O)[C@H](O)[C@H]1O)C1CC[C@]2(C)C1[C@H](O)CC1[C@@]3(C)CC[C@H](O)C(C)(C)C3[C@@H](O)C[C@]12C (stereo not given in full),-14%,4%,-5,/,/
O=C(NCC(=O)N1CCCC(C(F)(F)F)C1)c1cccs1 (stereo not given),33%,11%,-17,9%,17%[46.1 µM]
COc1ccc(CCNC(=O)c2ccc3c(c2)sc2nc(-c4ccccc4)cn23)cc1OC,-8%,/,/,-7%[46.1 µM],/
Cc1ccc(CNc2nc(NC(C)C)nc3ccsc23)c(C)c1,-29%,/,-8,/,/
O=C(Nc1ccc(Br)c(C(F)(F)F)c1)c1ccc(C(F)(F)F)cc1,-22%,?,-97*,?,?
CCOC(=O)Nc1nc(-c2ccccc2)c(C(=O)c2ccc(Cl)cc2)s1,-18%,?,-67*,?,?
Cc1cccc(-c2cccc(C(=O)N3CCc4c(cnc(C)c4CNC(=O)c4cncs4)C3)c2)c1,-19%,/,/,/,/
SMILES,FMDV inh,HCV inhibitor,HCMV inh,Lassa entry inh,Marburg entry inh
O=C(COC(=O)c1c2c(nc3ccccc13)/C(=C\c1cccs1)CCC2)Nc1ccccc1,-4%,?,-20,?,?
CCCc1ccc(C(=O)NNc2cccc(C)c2)cc1,27%,-26%,22,?,4µM*
CC(=O)Nc1cc(-c2cccnc2)cn2c(-c3cccc(C(F)(F)F)c3)cnc12,-12%,/,-62*,/,/
CCC(CO)Oc1cc(NC(=O)c2ccccc2)c2ncn(C(C)C)c2c1 (stereo not given),-22%,?,-1,/,/
Cc1cccc(NC(=O)CSc2nc3ccc(NC(=O)c4ccco4)cc3s2)c1,25µM*,/,?,-7%[46.1 µM],?
O=C(Nc1ccc(N2CCOCC2)cc1)c1cccc(S(=O)(=O)N2CCCC2)c1,-29%,6.3µM*,/,0%,0%
CC(=O)c1ccc2c(c1)Nc1ccccc1S2,0%,?,-9,9%,2%
CCOc1ccc(-c2[nH]ncc2-c2ccc(OC)c(OC)c2)c(O)c1,0%,?,?,?,?
Cc1ccc(NC(=O)Cn2ncn3c(cc4ccccc43)c2=O)cc1C,6%,/,7,/,13µM*
Cc1ccc(C2=NN(S(=O)(=O)c3ccccc3)C(c3ccccc3O)C2)cc1 (stereo not given),43%,14µM*,?,?,?
